SMARCA2 activ – increases SMARCA2 function in MMTV reporter cells. MG213 cells, MMTV-luciferase reporter, dexamethasone, overnight. activation, % at 9.1 µM. actives 1% (n = 370,000). AID 652017; in the data active = activation above about 7.8%
DAX1 inh-1 – DAX1 (NR0B1) inhibition, primary screen | inhibition, % at 6.8 µM | actives 1.1% (n = 370,000) | AID 652010 | HEK293T StAR-luciferase reporter, SF-1/DAX-1 repression relief;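 active = inhibition above the mean over all tested compounds plus 3 SD, cut at about 3.6% in these data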;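 also: higher inhibition means more luminescence from relief of DAX-1 repression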
ssDAF-12 act – activates DAF-12 receptor from parasite S. stercoralis; HEK293 ssDAF-12/GRIP1 lit1-tk-luc reporter, luminescence; % of 3 µM dafachronic acid response; activation, % at 6.8 µM; actives 1% (n = 370,000); AID 652126;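 active = activation above the mean over all tested compounds plus 3 SD, cut at about 0.9% in these data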
hgDAF-12 ag – activates the H. glycines DAF-12 receptor ligand-binding domain; HEK293 GAL4-hgDAF12 UAS-luciferase reporter, agonist luminescence; normalized to butyrate control; activation, % at 6.8 µM; actives 1.8% (n = 370,000); AID 687014;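 active = activation above a cutoff set at the mean of all screened compounds plus 3 SD, cut at about 10% in these data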
hcDAF-12 act – activators of H. contortus DAF-12 nuclear receptor | actives 1.4% (n = 370,000) | AID 652067 | HEK293 hcDAF-12 lit1-tk-luc reporter, luminescence; 0% DMSO, 100% Δ7-dafachronic acid | activation, % at 6.8 µM;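 active = activation above the mean of all tested compounds plus 3 SD, cut at about 5.5% in these data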
DAX1 inh-2 – inhibits human nuclear receptor DAX1; P51843; HEK293 Gal4-DAX1 luciferase reporter, luminescence; inhibition, % at 6.75 µM; actives 0.99% (n = 340,000); AID 504766;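 active = inhibition above the mean over all tested compounds plus 3 SD, cut at about 4.2% in these data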;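 also: inhibition shows as a rise in luminescence from relieved DAX1 repression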
hgDAF12 ag – hgDAF-12 agonism, confirmation assay; actives 80% (n = 3,300); activation, % at 6.8 µM; shares compounds with hgDAF-12 ag; HEK293 GAL4-hgDAF12 luciferase reporter, agonist mode; percent of butyrate response; AID 743050;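 active = mean activation over triplicate wells above the hit cutoff derived from the earlier primary screen, cut at about 11% in these data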
LXRb DAF12 ctr – LXR-beta agonism as DAF-12 counter-screen | shares compounds with hgDAF-12 ag | HEK293 Gal4-LXR luciferase reporter, 24 h | activation, % at 6.8 µM | 3,300 tested, under 10 active;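 active = mean activation of the triplicate above a set limit carried over from the primary screen, none filed active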
Target sequence (P55055 whole entry, looked up, the tested form may be a part): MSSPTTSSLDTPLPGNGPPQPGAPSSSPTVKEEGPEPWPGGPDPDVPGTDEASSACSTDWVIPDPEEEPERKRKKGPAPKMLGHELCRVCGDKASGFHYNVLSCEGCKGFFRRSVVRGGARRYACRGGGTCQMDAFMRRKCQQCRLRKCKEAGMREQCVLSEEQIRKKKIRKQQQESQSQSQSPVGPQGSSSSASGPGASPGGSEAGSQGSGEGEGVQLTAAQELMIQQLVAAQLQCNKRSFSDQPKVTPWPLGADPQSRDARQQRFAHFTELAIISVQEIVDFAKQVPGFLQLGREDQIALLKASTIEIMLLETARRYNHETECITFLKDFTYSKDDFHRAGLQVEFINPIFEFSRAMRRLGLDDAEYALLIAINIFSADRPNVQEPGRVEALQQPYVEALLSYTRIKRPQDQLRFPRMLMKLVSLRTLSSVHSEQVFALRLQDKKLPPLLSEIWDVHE
Large screens that a line does not name were inactive (follow-up assays come after a bar, where shown). Only some compounds are listed: those with a hit (about 4.8% of all), similar ones and a draw of the others.

CC1CCc2c(sc(/N=C/c3cccnc3)c2C(N)=O)C1 (stereo not given)	none (no result: DAX1 inh-2)
Cc1ccc(OCC(O)CN2CCN(Cc3ccc4c(c3)OCO4)CC2)c(C)c1 (stereo not given)	none
Cc1cc(NC(=O)c2nn3cccnc3c2Cl)no1	hgDAF-12 ag 13.6 | hgDAF12 ag 14.6 | LXRb DAF12 ctr inactive
CC(=O)Oc1ccccc1/C=C/c1ccc2ccccc2[n+]1C	ssDAF-12 act 1.9, hgDAF-12 ag 13, hcDAF-12 act 6.0 | hgDAF12 ag 11 | LXRb DAF12 ctr inactive
COc1c(S(=O)(=O)Nc2cccnc2)ccc(Cl)c1Cl	none
S=C(NCCc1cccc(Cl)c1)NC1CCCCC1	hgDAF-12 ag 14 | hgDAF12 ag 11 | LXRb DAF12 ctr inactive
COC(=O)C1=C(C)N(c2cccc3ccccc23)C(=O)C1	none
O=C(CSc1cccc2cccc(Cl)c12)OCC(=O)N1CCN(C(=O)c2ccco2)CC1	none
Cc1cccc(C(=O)N/N=C/c2ccoc2)c1	none
C/C=C(/C)C(=O)OC1c2c(ccc3ccc(=O)oc23)OC(C)(C)C1OC(C)=O (stereo not given)	none
COc1ccc(Br)c(C(=O)N2CCCC2(C)C(=O)NCC(C)C)c1 (stereo not given)	none (no result: DAX1 inh-2)
Cn1nnc(NCc2cc(Br)ccc2OCc2ccccc2F)n1	hgDAF-12 ag 17 | hgDAF12 ag inactive | LXRb DAF12 ctr inactive
COc1ccc(C(=O)C2CC2)cc1	none
CC(=O)c1cccc(NC(=O)c2ccc(-c3ccccc3[N+](=O)[O-])o2)c1	hgDAF-12 ag 14 | hgDAF12 ag 13 | LXRb DAF12 ctr inactive
O/N=C/c1ccc(OCc2ccccc2)c(Br)c1	hgDAF-12 ag 16 | hgDAF12 ag 22 | LXRb DAF12 ctr inactive
O=C(NC1=NCCS1)c1ccc(Br)s1	DAX1 inh-1 3.8, hgDAF-12 ag 14, hcDAF-12 act 6.0 | hgDAF12 ag 13 | LXRb DAF12 ctr inactive
Fc1ccccc1CSc1nnc(-c2cccnc2)o1	hgDAF-12 ag 14, DAX1 inh-2 4.6 | hgDAF12 ag 11 | LXRb DAF12 ctr inactive
O=C(CN1CCOc2ccccc21)NC1CCN(Cc2ccccc2)CC1	none
O=C(c1ccc(Cl)s1)N1CCc2ccccc21	ssDAF-12 act 1.5, hgDAF-12 ag 15, hcDAF-12 act 6.4 | hgDAF12 ag 18 | LXRb DAF12 ctr inactive
C/C(CC(=O)Nc1ccc(Cl)cc1C(F)(F)F)=N\NC(=O)c1ccccn1	hgDAF-12 ag 15.4 | hgDAF12 ag inactive | LXRb DAF12 ctr inactive
Cc1ccc(C=Nc2ccccc2C(N)=O)o1	none
O=C(Nc1cnc2ccccc2c1)C1COc2ccccc2O1 (stereo not given)	hgDAF-12 ag 14.3 | hgDAF12 ag inactive | LXRb DAF12 ctr inactive
COc1ccc(/C=N/n2cnnc2SCCO)cc1OC	none
CC1CCC2C(C1)Nc1c(C(=O)O)cccc1C2(C)C (stereo not given)	none
Oc1ccccc1-c1nnc(COc2ccccc2)o1	hgDAF-12 ag 14 | hgDAF12 ag inactive | LXRb DAF12 ctr inactive
C=CCn1c(SCC(N)=O)nc2scc(-c3ccc(C)o3)c2c1=O	hgDAF-12 ag 20, hcDAF-12 act 5.6 | hgDAF12 ag 17 | LXRb DAF12 ctr inactive
Nc1nnc(SCCN2C(=O)c3ccccc3C2=O)s1	none
O=C(NCCCn1ccnc1)c1ccc(COc2ccccc2)o1	none
CC(=O)N1CCCN(C(=O)c2cc(COc3c(F)cccc3F)on2)CC1	none
NS(=O)(=O)c1cccc(NC(=O)CCSc2ccccc2Cl)c1	none
Cc1cccc(NC(=S)NNC(=O)c2ccc3c(c2)OCO3)c1	DAX1 inh-1 3.9, hgDAF-12 ag 18 | hgDAF12 ag 13 | LXRb DAF12 ctr inactive
O=C(Nc1ccccc1)c1ccc2c(c1)OCCO2	hgDAF-12 ag 13, hcDAF-12 act 5.8 | hgDAF12 ag 13 | LXRb DAF12 ctr inactive
O=C(Nc1ccc(/C=C/c2nc3ccccc3o2)cc1)c1c(F)cccc1F	hgDAF-12 ag 16.0 | hgDAF12 ag 18.9 | LXRb DAF12 ctr inactive
O=C(Nc1ccc(N2CCCCC2)cc1)C(Cl)c1ccccc1 (stereo not given)	hgDAF-12 ag 19.2 | hgDAF12 ag inactive | LXRb DAF12 ctr inactive
O=C(NCCCl)Nc1cc([N+](=O)[O-])ccc1Cl	none
O=C(NC(=S)Nc1ccc(N2CCOCC2)cc1)c1ccco1	hgDAF-12 ag 16 | hgDAF12 ag inactive | LXRb DAF12 ctr inactive
O=C(COc1ccc(C(=O)O)cc1)Nc1cccc(C(F)(F)F)c1	none
O=C(O)c1cc(N/N=C/c2ccncc2)ccc1Cl	none
Cc1ccc2nc(-c3ccc(NC(=O)COCC(=O)O)cc3)sc2c1	hgDAF-12 ag 16.0 | hgDAF12 ag 10.7 | LXRb DAF12 ctr inactive
C/C(=C\C(=O)C(F)(F)F)Nc1ccc(C(F)(F)F)cc1	none
C=CCN1C(=O)/C(=C/c2ccc(O)cc2)S/C1=N/c1nccs1	none
Cn1c(=O)c2[nH]c(C3CC4CCC3C4)nc2n(C)c1=O (stereo not given)	none
COCCn1c(NCc2ccco2)nc2c1c(=O)[nH]c(=O)n2C	none
O=C(NC1CCCc2ccccc21)c1n[nH]c(=O)c2ccccc12 (stereo not given)	none
CCN(CC)S(=O)(=O)c1cc(C(=O)OCC(=O)Nc2ccc(-c3nc4ccc(C)cc4s3)cc2)ccc1F	ssDAF-12 act 1.2, hgDAF-12 ag 16.2 | hgDAF12 ag 18.9 | LXRb DAF12 ctr inactive
COc1ccc(NC(=O)C2=Cc3cccc(OC)c3OC2)cc1	SMARCA2 activ 7.8, hgDAF-12 ag 14.7 | hgDAF12 ag inactive | LXRb DAF12 ctr inactive
Cc1cc(/C=N/NC(=O)c2cccs2)c(C)n1-c1cnccn1	DAX1 inh-1 3.9, hgDAF-12 ag 15.8 | hgDAF12 ag 15.1 | LXRb DAF12 ctr inactive
CCCc1ccc(-c2cc(NC(=O)CSc3nnc(N)s3)n(-c3ccccc3)n2)cc1	DAX1 inh-1 4.1, hgDAF-12 ag 14 | hgDAF12 ag 19 | LXRb DAF12 ctr inactive
CC(c1ccc(NC(=O)OC(C)(C)C)cc1)c1cn(C)c2ccccc12 (stereo not given)	hgDAF-12 ag 14, hcDAF-12 act 5.7 (no result: DAX1 inh-2) | hgDAF12 ag inactive | LXRb DAF12 ctr inactive
Cc1c(C(=O)NCC2CCCO2)oc2ccccc12 (stereo not given)	none
O=C(Nc1nccs1)C(Br)C(Br)c1ccccc1 (stereo not given)	hgDAF-12 ag 16, hcDAF-12 act 6.4 | hgDAF12 ag 19 | LXRb DAF12 ctr inactive
O=C(Nc1ccc2oc(-c3ccccc3)nc2c1)C1CCCO1 (stereo not given)	ssDAF-12 act 1.2, hgDAF-12 ag 28 | hgDAF12 ag 15 | LXRb DAF12 ctr inactive

High-throughput results deposited in PubChem BioAssay by The Scripps Research Institute Molecular Screening Center.
